# HEK cytotox = HEK 293 cell cytotoxicity. Potency, µM (doses to about 115 µM), inactives show top-dose activity change, negative = cytotoxicity, hits mostly inhibitors. 6.6% of 94,000 active. HEK 293 viability, ATP luminescence (CellTiter-Glo), 48-72 h; also: nearly all actives have a fitted effect of over 60% in size
#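 Read-out: CellTiter-Glo ATP luminescence. Cells: HEK 293, 250 cells/well. Exposure: 48 or 72 hr, 37 degree Celsius.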
# GPT2 inh = GPT2 alanine aminotransferase inhibition; AID 1671188; Recombinant GPT2, coupled pyruvate oxidase/HRP Amplex Red fluorescence; 0.25% of 100,000 active; Potency, µM (highest dose often 57.7 µM), for inactives: at the highest dose activity change, negative = inhibition, hits mostly inhibitors; also: nearly all actives have a fitted effect of over 60% in size
# Target sequence (Q8TD30 whole entry, looked up): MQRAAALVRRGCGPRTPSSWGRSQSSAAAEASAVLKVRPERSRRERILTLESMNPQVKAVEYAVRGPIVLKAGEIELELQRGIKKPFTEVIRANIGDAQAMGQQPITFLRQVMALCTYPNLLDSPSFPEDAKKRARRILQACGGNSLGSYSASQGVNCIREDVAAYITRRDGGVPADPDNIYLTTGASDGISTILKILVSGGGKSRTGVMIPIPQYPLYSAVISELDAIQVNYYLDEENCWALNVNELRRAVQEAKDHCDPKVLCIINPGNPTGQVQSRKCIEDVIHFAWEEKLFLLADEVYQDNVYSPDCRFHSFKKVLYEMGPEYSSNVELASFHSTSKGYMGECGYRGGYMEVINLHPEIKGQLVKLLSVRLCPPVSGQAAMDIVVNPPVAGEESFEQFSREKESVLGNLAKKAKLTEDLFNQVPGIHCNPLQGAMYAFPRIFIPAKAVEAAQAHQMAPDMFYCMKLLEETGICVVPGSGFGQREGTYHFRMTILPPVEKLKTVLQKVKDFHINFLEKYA
#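 Fluorescence read-out: pyruvate from GPT2 turnover coupled to pyruvate oxidase, HRP and Amplex Red (0.2mM ThPP, 0.2U/mL PO and HRP, 50uM Amplex final). Substrates 250uM a-KG, 2mM L-alanine; enzyme 10ng/uL; 30 min RT.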
# NPR1 antag = blocks ANP-stimulated signaling of human Npr1 receptor; P16066; HEK293 hNpr1 GloSensor cGMP, ANP-stimulated luminescence; Potency, µM (doses to about 46.3 µM), inactives show at the highest dose activity change, negative = inhibition, usual class: inhibitors; 1.6% of 76,000 active; AID 1347048; calls by dose curve; also: nearly all actives have a fitted effect of over 60% in size
#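 Compound pre-incubated 30 min at room temperature on GloSensor-loaded HEK293 cells stably carrying hNpr1 and the pGS-40F cGMP biosensor. Stimulation uses hNppA at 0.1 nM final; luminescence is taken at baseline and 20 min post-agonist.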
# NIH3T3 tox = NIH 3T3 cell cytotoxicity | NIH 3T3 viability, CellTiter-Glo ATP luminescence, 48-72 h | Potency, µM (highest dose often 96.7 µM), without a hit: at the highest dose activity change, negative = cytotoxicity, hits mostly inhibitors | 4.3% of 94,000 active; also: nearly all actives have a fitted effect of over 55% in size
#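 ATP-dependent luminescence (CellTiter-Glo) served as the viability signal for NIH 3T3 cells treated with compound for 48 or 72 hr at 37 °C.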
# FLuc inh = blocks purified firefly luciferase enzyme activity | purified P. pyralis luciferase, luminescence, biochemical | Potency, µM (highest dose often 115 µM), most hits filed as inhibitors | 2.5% of 76,000 active | AID 1347043; also: nearly all actives have a fitted effect of over 65% in size
#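 Inhibitors were tested against purified firefly luciferase in a biochemical, low-substrate format (both substrates at 10uM) and luminescence measured with a CCD imager.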
# Numbers without * were called inactive; i = inactive; ? = inconclusive; · = no result given; ! = repeats disagree; [ ] = another dose, or the depositor's remark. Hits are enriched below; roughly 10% of the tested compounds scored in any of these assays. Unless noted, calls follow the shape of the dose curve; as a rule, active = well fitted curve in the direction sought with a large enough effect; inconclusive = small, poorly fitted or top-dose-only effect, or another doubt; inactive = no such curve, though single readings can be large; an effect the other way counts as inactive or inconclusive. % is scaled to controls: 0 for no effect and ±100 for the full control effect; potency is read from the fitted curve at half-maximal effect.
SMILES,HEK cytotox,GPT2 inh,NPR1 antag,NIH3T3 tox,FLuc inh
CC(=O)N1CCCN(Cc2nc(-c3cccc(Oc4ccccc4)c3)oc2C)CC1,?,i,2%,?,i
NC(=O)c1cc[nH]c1C1CCCN(S(=O)(=O)c2ccc3c(c2)CCC3)C1 (stereo not given),?,-5%,?,?,i
O[C@@H]1C[C@@H](c2nc(-c3ccc4c(c3)OCO4)no2)N(Cc2cc3ccccc3o2)C1,?,0%[88.5 µM],3%[70.6 µM],-10%[174 µM],?
O=c1c2nc(-c3ccccc3)ccc2ncn1Cc1ccccn1,-10%[172 µM],-18%[88.5 µM],1%[70.6 µM],79µM*,i
O=C(NC1CCN(c2cc(-c3ccc(F)cc3)[nH]n2)CC1)c1ccc2[nH]ccc2c1,?,i,-16%,25µM*,i
CCc1nc(-c2c3n(c(=O)n(Cc4cccc(OC)c4)c2=O)CCCC3)no1,-1%,i,-7%,-10%,i
N#Cc1cccnc1-c1ccc(C(=O)N2CCC(NC(=O)C3CC3)CC2)cc1,-6%,4%,·,-22%,·
O=C([C@H]1CCCN1C(=O)c1cccc(Cl)c1)N1CCC(N2CCOC2=O)CC1,-10%,i,·,-11%,·
O=C1COc2ccc(NCc3cccs3)nc2CN1Cc1ccc(C(F)(F)F)cc1,79µM*,-8%[88.5 µM],?,79µM*,i
COc1cccc(-c2cn3c(n2)N(C(=O)c2ccoc2)CCC3)c1,?,-2%,-2%,i,i
Clc1ccccc1C1(c2ccnc(CC3CC3)n2)CCNCC1,?,-7%,-2%,79µM*,i
Cc1noc(-c2ccc3c(c2)OCO3)c1C(=O)NCCC(c1ccccc1)c1ccccc1,22µM*,1%,-17%,?,i
CN(C)c1ccc(-c2nnc([C@H]3CCN(CC4CCCCC4)C3)o2)cc1,100µM*,-24%[88.5 µM],0%[70.6 µM],?,?
CCNC(=O)OC1CCN(C(=O)CC(C)C)CC(=O)N(C)c2ccccc21 (stereo not given),1%,·,·,?,·
O=C(c1ccoc1)N1CCN(c2cc(-c3cccs3)[nH]n2)CC1,1%,i,-5%,-10%,i
O=C(Cc1cccc(Cl)c1)NC1CCN(c2nc3ncccc3o2)C1 (stereo not given),-19%[172 µM],0%[88.5 µM],·,-25%[138 µM],·
O=C(c1ccc2cc[nH]c2c1)N1CCC(N2CC(OCC3CC3)C23CCCCC3)CC1 (stereo not given),50µM*,?,2%,?,i
Cc1ccc(CN2CCCCCCNC(=O)CC2c2ccccc2)s1 (stereo not given),40µM*,i,-15%,?,i
Cc1noc(C)c1-c1cc2cc(CN(C)C)oc2c(Nc2cccc([S+](C)(=O)[O-])c2)n1,50µM*,-11%[88.5 µM],3%[70.6 µM],45µM*,i
CCn1nccc1C(=O)N1c2ccccc2CC1c1nnc(C2CCOCC2)o1 (stereo not given),1%,i,0%,-11%,i
O=C(NCC(F)(F)F)c1cn2cc(-c3cccc(C(F)(F)F)c3)sc2n1,?,i,·,?,·
Cc1cc(-c2nc(-c3c(C)noc3C)cc3c2cc(C)n3CCN(C)C)ccn1,?,-26%[88.5 µM],-5%[70.6 µM],?,i
O=C(NCc1cccs1)C1CCCN(c2nccc(Nc3ccccc3F)n2)C1 (stereo not given),?,-5%,·,?,·
CCNc1cc(N2CCC(CCC(=O)N3CCOCC3)CC2)ncn1,?,i,-2%,?,i
COC(=O)[C@H](Cc1ccc(OC)cc1)NC(=O)[C@H]1CN(C(C)=O)CCN1S(=O)(=O)c1ccccc1,i,4%,3%,45µM*,i
SMILES,HEK cytotox,GPT2 inh,NPR1 antag,NIH3T3 tox,FLuc inh
O=C(Nc1ccc(F)cc1)c1cc(-c2ccc[nH]2)n[nH]1,-23%,i,-3%,-28%,5µM*
COC(=O)[C@@H]1Cc2c([nH]c3ccccc23)[C@H]2C[C@@H](NCCCn3ccnc3)C[C@@H](c3ccc(F)cc3)N21,25µM*,4%,-2%,25µM*,i
CC1=C[C@@H](CC#N)[C@H](C(C)C)C[C@H]1CC(=O)N1CCN(CCO)CC1,-10%[172 µM],-3%[88.5 µM],-1%[70.6 µM],-18%[174 µM],i
c1c(CC2CCCCC2)nnn1[C@H]1CO[C@H]2[C@@H]1OC[C@@H]2NCC1CCCCC1,?,i,-21%[70.6 µM],?,i
CN1C[C@H]2CN(Cc3c[nH]c4ccccc34)CCN2C1=O,-29%[230 µM],i,-5%[70.6 µM],?,?
O=C(c1nnn2c1COC(c1ccc(Cl)cc1)C2)N1CCN(C(=O)C2(c3ccccc3)CC2)CC1 (stereo not given),22µM*,-14%,?,28µM*,i
COCc1nc(-c2ccc(OC3CN(C(=O)c4ccc(OC)cc4)C3)cc2)no1,?,5%,1.4µM*,?,i
CN(Cc1ccccc1)C1CCOC2(CCN(C(=O)NCCc3ccccc3)CC2)C1 (stereo not given),-9%,i,6%,-12%,?
O=C(c1cccc(F)c1)N1CC(Oc2cccc(-c3nc(-c4ccccc4)no3)c2)C1,?,-7%,5%,?,?
COc1ccc(N2CC(c3noc(-c4ccc(C(C)(C)C)cc4)n3)CC2=O)cc1OC (stereo not given),40µM*,-5%,?,?,?
COCCN1CCCCCC(O)c2cc(C(=O)N(C)Cc3cccnc3)ccc21 (stereo not given),?,i,4%,?,i
C#CCNC(=O)[C@@H]1Cc2cn(Cc3ccncc3)c3cccc(c23)[C@H](CC(C)C)N1,45µM*,?,-10%[70.6 µM],89µM*,i
COc1ccccc1-c1nc2nccc(-c3cc4ccccc4o3)n2n1,89µM*,-26%,-10%,?,i
COc1ccc(C(=O)N2CCC(n3cc(-c4nc(-c5ccccc5)no4)nn3)C2)cc1F (stereo not given),?,i,?,-26%,?
O=C(c1ccccn1)N1CCN(c2ccc3nnc(-c4ccccc4)n3n2)CC1,-28%,·,·,?,·
COc1ccccc1CNC[C@H]1O[C@H](Cc2cc(-c3ccccc3)on2)CC[C@@H]1O,?,-9%[88.5 µM],-13%[70.6 µM],89µM*,i
COc1ccc(F)cc1-c1cccc(C(=O)NCC(=O)N2CCN(C(C)=O)CC2)c1,?,·,·,-19%,·
Cc1cccc2nc(C(=O)N3CCn4nc(Cc5ccccc5)cc4C3)cn12,45µM*,1%,?,?,i
Cc1ccc(C2Cn3nnc(C(=O)N4CCC(C(=O)NCc5ccccc5F)CC4)c3CO2)cc1 (stereo not given),-1%,-10%,2%,i,22µM*
Cc1cn2nc(C(=O)Nc3ccccc3C)cc2c(N2CCSCC2)n1,?,i,-11%,-15%,i
O=C(NCc1ccc(F)c(F)c1)c1cn2cc(-c3ccc(C(F)(F)F)cc3)sc2n1,56µM*,i,·,45µM*,·
O=C(c1cc2n(n1)CC(c1ccc3c(c1)OCO3)OC2)N1CCN(c2ccccc2)CC1 (stereo not given),?,-7%,?,?,i
O=C(Nc1cccnc1)c1nc2c(o1)CCN(CCCc1ccccc1)CC2,?,3%[88.5 µM],-3%[70.6 µM],?,i
